# GDH-TPI counter-1 – GDH-TPI coupled enzyme inhibition counter-screen; 360,000 tested, 1.2% active; inhibition, % at 4.8 µM; GDH-TPI coupled enzyme counterscreen, NADH absorbance; AID 588335; in the data active = inhibition above about 30%
# SARS 3CLpro inh – SARS-CoV 3CLpro protease inhibition | 290,000 tested, 0.14% active | AID 1706 | inhibition, % at 6 µM | P0C6X7 | recombinant SARS-CoV 3CLpro, quenched FRET peptide cleavage; in the data active = inhibition above about 12%
# BH1578 lux ind – quorum light induction in luxS cqsA deficient V. cholerae; 350,000 tested, 0.16% active; activation, % at 18.7 µM; V. cholerae BH1578 lux reporter, luminescence, 6 h; in the data active = activation mostly above about 9.7%, no sharp cut-off
# Mtb FBA inh – inhibitors of M. tuberculosis fructose-bisphosphate aldolase | P9WQA3 | purified M. tuberculosis FBA, fluorescence read-out | inhibition, % at 1 µM | 360,000 tested, 2.3% active | AID 588726
# Target sequence (P9WQA3 whole entry, looked up): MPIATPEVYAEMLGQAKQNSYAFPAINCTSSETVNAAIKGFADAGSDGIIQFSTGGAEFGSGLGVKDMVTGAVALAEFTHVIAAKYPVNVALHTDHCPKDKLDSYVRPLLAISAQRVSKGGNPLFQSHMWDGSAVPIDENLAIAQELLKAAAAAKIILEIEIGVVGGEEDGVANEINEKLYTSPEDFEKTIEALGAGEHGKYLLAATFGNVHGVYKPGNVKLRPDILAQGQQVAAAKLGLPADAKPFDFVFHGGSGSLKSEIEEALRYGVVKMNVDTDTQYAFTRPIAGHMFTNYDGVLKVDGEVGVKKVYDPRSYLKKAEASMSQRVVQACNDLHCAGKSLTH
# PrPC TRFRET – reduces human prion protein on the cell surface; P04156; cell surface PrPC, TR-FRET read-out; inhibition, % at 13.8 µM; 370,000 tested, 0.43% active; in the data active = inhibition above about 24%
# Mtb FBA inh conf – Mtb FBA inhibition, confirmed | shares compounds with Mtb FBA inh | purified M. tuberculosis FBA, fluorescence read-out | inhibition, % at 1 µM | 5,600 tested, 78% active
# GDH-TPI counter-2 – counter-screen for M. tuberculosis FBA inhibitors: GDH-TPI coupled enzyme inhibition; shares compounds with Mtb FBA inh; GDH-TPI coupled enzyme counterscreen, fluorescence; inhibition, % at 1 µM; 5,600 tested, 81% active; AID 652141; in the data active = inhibition above about 10%
# Numbers stand for hits; - = inactive; . = no result shown; + = active, no number. This is a sample that favours compounds with a hit; in the whole collection about 3.9% have one here. Rule as the data show it, unless noted: active = inhibition above about 27%; inactive = the rest.
SMILES,GDH-TPI counter-1,SARS 3CLpro inh,BH1578 lux ind,Mtb FBA inh,PrPC TRFRET,Mtb FBA inh conf,GDH-TPI counter-2
COc1ccc(C(=O)Nc2ccc(NC(=O)c3ccccc3OC)nc2)cc1,-,-,-,-,-,.,.
O=C(Cc1ccc(Cl)cc1)NNC(=O)C1CC=CCC1C(=O)O (stereo unspecified),-,-,-,-,-,.,.
CCCCc1cc(=O)oc2cc(C)cc(OCC(=O)NCc3ccncc3)c12,-,-,-,81.1,-,139.1,108.1
COCCNC(=O)c1oc2ccc3c(c2c1C)C(O)CC(C)(C)O3 (stereo unspecified),-,-,-,38,-,52,42
O=C(/C=C/c1ccccc1)NCc1ccco1,-,-,-,-,-,.,.
N#Cc1cc2cc3c(cc2nc1NCCNC(=S)NCCCN1CCOCC1)OCO3,-,-,-,69,-,133,111
O=C(Nc1ccc(Cl)c(Cl)c1)C1CCCCC1,-,.,-,-,-,.,.
CC(=O)OCCC(CC(C)C)NC(=O)[C@H](CC(C)C)NC(=O)OCc1ccccc1 (stereo partly specified),.,.,.,.,-,.,.
C[C@@H](NC(=O)c1cc2c([nH]c3ccccc32)c(-c2ccccc2)n1)C(=O)O,-,-,-,29,-,71,61
COc1cccc(NC(=O)CN(C)C(=O)c2cc(-c3ccc(C)o3)nc3ccccc23)c1,-,.,-,56,-,37,39
CCCCCCSc1ccc(-c2nc3ccc(C)cn3c2NCc2ccccc2)cc1OC,-,.,-,38,-,146,110
Cc1nc2sccc2c(=O)n1N,-,-,-,-,-,.,.
CS(=O)(=O)Nc1ccccc1C(=O)NC1CC2CCC1C2 (stereo unspecified),-,-,-,37.3,-,65.5,49.3
O=C(N/N=C/c1ccc2cccc(OCc3ccccc3)c2n1)c1ccc(Br)cc1,-,-,-,-,-,.,.
COC(=O)C1=C(C(=O)OC)[C@@H]2N(Cc3ccccc3)c3ccccc3[C@@]23C[C@@H](C(=O)OC)N(C(=O)NC(C)(C)C)C3=N1,-,.,-,-,-,.,.
Cc1ccc2c(c1)-c1c(cnn1CC(=O)NCCc1ccccc1F)CO2,.,.,.,.,-,.,.
C=CCNC(=O)c1cc(-c2ccncc2)nc2c(C)cc(C)cc12,-,-,-,60.0,-,151.7,129.8
Cc1ccc(S(=O)(=O)Cc2cn3cccnc3n2)cc1,-,-,-,92,-,50,32
Cc1sc(N)nc1-c1ccccc1,-,-,-,-,-,.,.
COc1ccc(-c2nc(-c3cccs3)c(-c3cccs3)[nH]2)cc1OC,-,-,-,-,-,.,.
CCCc1cc(=O)oc2cc(OCC(=O)NCc3ccccn3)ccc12,-,-,-,-,-,.,.
O=C(O)c1ccc(/C=N/NC(=O)c2cc(-c3cccs3)nc3ccccc23)cc1,-,-,-,31,-,+,+
COc1ccc(-c2nc3ccc(Cl)cn3c2NC2CCCCC2)cc1SC1CCCCC1,-,.,-,-,-,.,.
O=c1cc(C(Cl)(Cl)Cl)oc2c1ccc1ccccc12,-,-,-,-,-,.,.
Cc1nc2nc(-c3ccco3)nn2c(C)c1Cl,-,-,-,38,-,37,35
SMILES,GDH-TPI counter-1,SARS 3CLpro inh,BH1578 lux ind,Mtb FBA inh,PrPC TRFRET,Mtb FBA inh conf,GDH-TPI counter-2
Clc1cc(Cl)cc(C2=NCCC(c3ccccc3)O2)c1 (stereo unspecified),.,-,.,.,.,.,.
COc1ccc(C)cc1N(C)C(=O)Cc1c(C(=O)O)n(C)c2ccccc12,-,-,-,-,-,.,.
Cc1cc(C)c2nc(-c3ccccn3)cc(C(=O)NCc3ccco3)c2c1,-,-,-,50.7,-,+,198.7
CCn1c(SCC(=O)Nc2nc3ccc(OC)cc3s2)nc2c1c(=O)n(C)c(=O)n2C,-,-,-,-,-,.,.
CCOC(=O)C1=C(CSc2nc(-c3ccccc3)ccc2C#N)OC(N)=C(C#N)C1c1ccc(OC)cc1 (stereo unspecified),-,-,-,74,-,112,93
Cc1ccc(F)c(NC(=S)Nc2cccc3ccccc23)c1,-,-,-,46,-,55,50
C[C@H]1[C@@H](OC(=O)Nc2ccccc2C(F)(F)F)CC[C@@]23CCCN2C(=O)CCC[C@@H]13,.,.,.,.,-,.,.
c1ccc2c(c1)c1cccc3ccc4cccc2c4c31,-,.,-,54.9,-,74.8,64.1
O=C(OCC(=O)N1CCCc2ccccc21)c1ccccc1NCCO,-,.,-,99,-,148,140
Cc1ccc2cc(-c3noc(C(C)(C)C)n3)c(=O)[nH]c2c1,-,-,-,30.2,-,64.8,58.5
Nc1c(-c2ccccc2)nc(Cl)nc1-c1ccccc1,-,-,-,43,-,-,-

# Compound activity (PubChem BioAssay)
